# Test results reported in PubChem BioAssay (NCATS).
# Results filed as inconclusive are left out. A call without a number means that no potency is given here. Unmarked numbers belong to inactive results. Calls of active or inactive are those of the source. Calls come from the whole dose curve; as a rule, active = well fitted inhibition curve with a large enough effect; inconclusive = small, poorly fitted or top-dose-only effect; inactive = flat fitted curve, though single readings scatter.
# Columns and labels:
# [1] = qHTS profiling for inhibitors of Plasmodium falciparum proliferation (AID 504749); for all read-outs here: nearly all actives have a fitted effect of over 60% in size; details: P. falciparum in erythrocytes, SYBR Green DNA, 72 h; for activity, negative = inhibition: at 28.7 µM (top of the series)
# Outline: (§1)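 SYBR Green fluorescence (ex 485 nm, em 535 nm) reports parasite DNA after 72 h compound exposure of infected red cells at 0.3% parasitemia, 2.5% hematocrit; signal normalized to 0.29 uM artemisinin and vehicle wells.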
# 3D7 = assay: as above; details: P. falciparum in erythrocytes, SYBR Green DNA, 72 h; series mostly up to 28.7 µM
# Outline: as §1
# AA1029 = assay: as above; details: P. falciparum in erythrocytes, SYBR Green DNA, 72 h; series mostly up to 28.7 µM
# Outline: as §1
# AS120 = assay: as above; details: P. falciparum in erythrocytes, SYBR Green DNA, 72 h; series mostly up to 28.7 µM
# Outline: as §1
# ATS189 = assay: as above; details: P. falciparum in erythrocytes, SYBR Green DNA, 72 h; series mostly up to 28.7 µM
# Outline: as §1
# ATS95 = assay: as above; details: P. falciparum in erythrocytes, SYBR Green DNA, 72 h; series mostly up to 28.7 µM
# Outline: as §1
# C2A = assay: as above; details: P. falciparum in erythrocytes, SYBR Green DNA, 72 h; series mostly up to 28.7 µM
# Outline: as §1
# CP185 = assay: as above; details: P. falciparum in erythrocytes, SYBR Green DNA, 72 h; series mostly up to 28.7 µM
# Outline: as §1
# CP191 = assay: as above; details: P. falciparum in erythrocytes, SYBR Green DNA, 72 h; series mostly up to 28.7 µM
# Outline: as §1
# CP192 = assay: as above; details: P. falciparum in erythrocytes, SYBR Green DNA, 72 h; series mostly up to 28.7 µM
# Outline: as §1
# CP194 = assay: as above; details: P. falciparum in erythrocytes, SYBR Green DNA, 72 h; series mostly up to 28.7 µM
# Outline: as §1
# CP201 = assay: as above; details: P. falciparum in erythrocytes, SYBR Green DNA, 72 h; series mostly up to 28.7 µM
# Outline: as §1
# CP203 = assay: as above; details: P. falciparum in erythrocytes, SYBR Green DNA, 72 h; series mostly up to 28.7 µM
# Outline: as §1
# CP211 = assay: as above; details: P. falciparum in erythrocytes, SYBR Green DNA, 72 h; series mostly up to 28.7 µM
# Outline: as §1
# CP215 = assay: as above; details: P. falciparum in erythrocytes, SYBR Green DNA, 72 h; series mostly up to 28.7 µM
# Outline: as §1
# CP217 = assay: as above; details: P. falciparum in erythrocytes, SYBR Green DNA, 72 h; series mostly up to 28.7 µM
# Outline: as §1
# CP237 = assay: as above; details: P. falciparum in erythrocytes, SYBR Green DNA, 72 h; series mostly up to 28.7 µM
# Outline: as §1
# CP238 = assay: as above; details: P. falciparum in erythrocytes, SYBR Green DNA, 72 h; series mostly up to 28.7 µM
# Outline: as §1
# CP247 = assay: as above; details: P. falciparum in erythrocytes, SYBR Green DNA, 72 h; series mostly up to 28.7 µM
# Outline: as §1
# 7G8 = assay: as above; details: P. falciparum in erythrocytes, SYBR Green DNA, 72 h; series mostly up to 28.7 µM
# Outline: as §1
# Potency is the fitted concentration of half-maximal effect.
smiles,measurement,setting,value
O=C1CCC(c2ccccc2)(C2CCN(Cc3ccccc3)CC2)C(=O)N1 (stereo not drawn),"activity, negative = inhibition",[1]; parasite line A,7.2%
same,"activity, negative = inhibition",[1]; parasite line B,9.21%
same,Potency,3D7,inactive
same,Potency,AA1029,inactive
same,Potency,AS120,inactive
same,Potency,ATS189,inactive
same,Potency,ATS95,inactive
same,Potency,C2A,inactive
same,Potency,CP185,inactive
same,Potency,CP191,inactive
same,Potency,CP192,inactive
same,Potency,CP194,inactive
same,Potency,CP201,inactive
same,Potency,CP203,inactive
same,Potency,CP211,inactive
same,Potency,CP215,inactive
same,Potency,CP217,inactive
same,Potency,CP237,11.2 µM (active)
same,Potency,CP238,inactive
same,Potency,CP247,inactive
CC(C)=CCC/C(C)=C/C=C/C(C)=C/C=C/C(C)=C/C=C/C=C(C)/C=C/C=C(C)/C=C/C=C(\C)CCC=C(C)C,"activity, negative = inhibition",[1]; parasite line A,-19%
same,"activity, negative = inhibition",[1]; parasite line B,-16%
same,Potency,AA1029,inactive
same,Potency,ATS189,inactive
same,Potency,ATS95,inactive
same,Potency,C2A,inactive
same,Potency,CP185,inactive
same,Potency,CP192,inactive
same,Potency,CP194,inactive
same,Potency,CP201,inactive
same,Potency,CP203,inactive
same,Potency,CP211,inactive
same,Potency,CP215,inactive
same,Potency,CP217,inactive
same,Potency,CP238,inactive
same,Potency,CP247,inactive
Cc1c(C)c2c(c(C)c1OC(=O)CCC(=O)O)CC[C@@](C)(CCC[C@H](C)CCC[C@H](C)CCCC(C)C)O2,"activity, negative = inhibition",[1]; parasite line A,-10.9%
same,"activity, negative = inhibition",[1]; parasite line B,4.87%
same,Potency,AA1029,inactive
same,Potency,AS120,inactive
same,Potency,ATS189,inactive
same,Potency,ATS95,inactive
same,Potency,C2A,inactive
same,Potency,CP185,inactive
same,Potency,CP191,inactive
same,Potency,CP192,inactive
same,Potency,CP194,inactive
same,Potency,CP201,inactive
same,Potency,CP203,inactive
same,Potency,CP211,inactive
same,Potency,CP215,inactive
same,Potency,CP217,inactive
same,Potency,CP238,inactive
same,Potency,CP247,inactive
NC(=O)Oc1ccc(Cc2ccccc2)cc1,"activity, negative = inhibition",[1]; parasite line A,0.685%
same,"activity, negative = inhibition",[1]; parasite line B,4.41%
same,Potency,3D7,inactive
same,Potency,AA1029,inactive
same,Potency,AS120,inactive
same,Potency,ATS189,inactive
same,Potency,ATS95,inactive
same,Potency,C2A,inactive
same,Potency,CP185,inactive
same,Potency,CP191,inactive
same,Potency,CP192,inactive
same,Potency,CP194,inactive
same,Potency,CP201,inactive
same,Potency,CP211,inactive
same,Potency,CP215,inactive
same,Potency,CP217,inactive
same,Potency,CP237,inactive
same,Potency,CP238,inactive
same,Potency,CP247,inactive
O=C(O)CC/C=C\CC[C@@H]1[C@@H](N2CCCCC2)[C@@H](O)C[C@@H]1OCc1ccc(-c2ccccc2)cc1,"activity, negative = inhibition",[1]; parasite line A,6.82%
same,"activity, negative = inhibition",[1]; parasite line B,1.98%
same,Potency,3D7,inactive
same,Potency,AA1029,inactive
same,Potency,AS120,inactive
same,Potency,ATS189,inactive
same,Potency,ATS95,inactive
same,Potency,C2A,inactive
same,Potency,CP185,inactive
same,Potency,CP192,inactive
same,Potency,CP194,inactive
same,Potency,CP201,inactive
same,Potency,CP203,inactive
same,Potency,CP211,inactive
same,Potency,CP215,inactive
same,Potency,CP217,inactive
same,Potency,CP238,inactive
same,Potency,CP247,inactive
O=C(OCc1ccccc1)c1ccc(O)cc1,"activity, negative = inhibition",[1]; parasite line A,10.7%
same,"activity, negative = inhibition",[1]; parasite line B,11.3%
same,Potency,3D7,inactive
same,Potency,AA1029,inactive
same,Potency,AS120,inactive
same,Potency,ATS189,inactive
same,Potency,ATS95,inactive
same,Potency,C2A,inactive
same,Potency,CP185,inactive
same,Potency,CP191,inactive
same,Potency,CP192,inactive
same,Potency,CP194,inactive
same,Potency,CP201,inactive
same,Potency,CP203,inactive
same,Potency,CP211,inactive
same,Potency,CP215,inactive
same,Potency,CP217,inactive
same,Potency,CP237,inactive
same,Potency,CP238,inactive
same,Potency,CP247,inactive
Cc1cc(C)c(NC(=O)C[C@H](CC(=O)O)c2cccc3ccccc23)c(C(=O)N2CCC3(CCCC3)CC2)c1,"activity, negative = inhibition",[1]; parasite line A,4.74%
same,"activity, negative = inhibition",[1]; parasite line B,-1.81%
same,Potency,3D7,inactive
same,Potency,AA1029,inactive
same,Potency,AS120,inactive
same,Potency,ATS189,inactive
same,Potency,ATS95,inactive
same,Potency,C2A,inactive
same,Potency,CP185,inactive
same,Potency,CP191,inactive
same,Potency,CP192,inactive
same,Potency,CP194,inactive
same,Potency,CP201,inactive
same,Potency,CP203,inactive
same,Potency,CP211,inactive
same,Potency,CP215,inactive
same,Potency,CP217,inactive
same,Potency,CP237,inactive
same,Potency,CP238,inactive
same,Potency,CP247,inactive
COC(=O)c1ccccc1O,"activity, negative = inhibition",[1]; parasite line A,-0.0049%
same,"activity, negative = inhibition",[1]; parasite line B,5.19%
same,Potency,3D7,inactive
same,Potency,AA1029,inactive
same,Potency,AS120,inactive
same,Potency,ATS189,inactive
same,Potency,ATS95,inactive
same,Potency,C2A,inactive
same,Potency,CP185,inactive
same,Potency,CP191,inactive
same,Potency,CP192,inactive
same,Potency,CP194,inactive
same,Potency,CP201,inactive
same,Potency,CP203,inactive
same,Potency,CP211,inactive
same,Potency,CP215,inactive
same,Potency,CP217,inactive
same,Potency,CP237,inactive
same,Potency,CP238,inactive
same,Potency,CP247,inactive
C=CCCCCCCCCC(=O)OC,"activity, negative = inhibition",[1]; parasite line A,-4.4%
same,"activity, negative = inhibition",[1]; parasite line B,10.1%
same,Potency,3D7,inactive
same,Potency,AA1029,inactive
same,Potency,AS120,inactive
same,Potency,ATS189,inactive
same,Potency,ATS95,inactive
same,Potency,C2A,inactive
same,Potency,CP185,inactive
same,Potency,CP191,inactive
same,Potency,CP192,inactive
same,Potency,CP194,inactive
same,Potency,CP201,inactive
same,Potency,CP203,inactive
same,Potency,CP211,inactive
same,Potency,CP215,inactive
same,Potency,CP217,inactive
same,Potency,CP237,inactive
same,Potency,CP238,inactive
same,Potency,CP247,inactive
C[C@H](CCC(=O)O)[C@H]1CC[C@H]2[C@@H]3CC[C@@H]4C[C@H](O)CC[C@]4(C)[C@H]3C[C@H](O)[C@]12C,"activity, negative = inhibition",[1]; parasite line A,0.235%
same,Potency,3D7,inactive
same,Potency,7G8,inactive
same,Potency,AA1029,inactive
same,Potency,AS120,inactive
same,Potency,ATS189,inactive
same,Potency,ATS95,inactive
same,Potency,C2A,inactive
same,Potency,CP185,inactive
same,Potency,CP191,inactive
same,Potency,CP192,inactive
same,Potency,CP194,inactive
same,Potency,CP201,inactive
same,Potency,CP203,inactive
same,Potency,CP211,inactive
same,Potency,CP215,inactive
same,Potency,CP217,inactive
same,Potency,CP237,inactive
same,Potency,CP238,inactive
same,Potency,CP247,inactive
O.O.O.O.O.O.O.O=S(=O)([O-])[O-].[Co+2],Potency,[1]; parasite line A,11.2 µM (active)
same,Potency,[1]; parasite line B,8.91 µM (active)
same,Potency,7G8,2.82 µM (active)
same,Potency,AA1029,8.91 µM (active)
same,Potency,AS120,5.01 µM (active)
same,Potency,ATS189,11.2 µM (active)
same,Potency,ATS95,5.01 µM (active)
same,Potency,C2A,12.6 µM (active)
same,Potency,CP185,12.6 µM (active)
same,Potency,CP191,8.91 µM (active)
same,Potency,CP194,7.57 µM (active)
same,Potency,CP201,7.57 µM (active)
same,Potency,CP203,6.75 µM (active)
same,Potency,CP211,9.53 µM (active)
same,Potency,CP217,11.2 µM (active)
same,Potency,CP238,7.94 µM (active)
same,Potency,CP247,11.2 µM (active)
